Inconclusive results are not listed. The source made the active and inactive calls. The call rests on the fitted dose curve; in most records, active means well fitted inhibition curve with a large enough effect; inconclusive means small, poorly fitted or top-dose-only effect; inactive means flat fitted curve, though single readings scatter.
Legend:
Test in all cases: qHTS profiling for inhibitors of Plasmodium falciparum proliferation (AID 504749); further: nearly all actives have a fitted effect of over 60% in size
Details in all cases: P. falciparum in erythrocytes, SYBR Green DNA, 72 h; series mostly up to 28.7 µM
P93_24 = test system: P93_24
Method in brief: (§1)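 Infected RBCs, 0.3% parasitemia/2.5% Hct final; cpd 72 h, 37 C, 5% CO2; lysis buffer with saponin/triton/SYBR Green I, o/n RT dark; FI 485/535; norm. to artemisinin (0.29 uM) and DMSO.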

P94_40 = test system: P94_40
Method in brief: as §1

PAD = test system: PAD
Method in brief: as §1

PC15 = test system: PC15
Method in brief: as §1

PC26 = test system: PC26
Method in brief: as §1

PC49 = test system: PC49
Method in brief: as §1

SC27B = test system: SC27B
Method in brief: as §1

TAB109 = test system: TAB109
Method in brief: as §1

TAB113 = test system: TAB113
Method in brief: as §1

TAB165 = test system: TAB165
Method in brief: as §1

Measured: Potency
Potency means the concentration at half of the fitted maximal effect.

O=C(O)CCNC(=O)c1ccccc1
inactive: all assays above

CCNC(=O)NCc1cccc(Cl)c1
inactive: all assays above

CCCCNc1ccc(C(=O)OCCOCCOCCOCCOCCOCCOCCOCCOCCOC)cc1
not listed: TAB165
inactive: all other assays above

CC(=O)NC(=O)c1ccccc1O
inactive: all assays above

CCOc1ccccc1C(N)=O
inactive: all assays above

CC(=O)Nc1ccc(OCC(O)CNC(C)C)cc1 (stereo not drawn)
inactive: all assays above

CN(C)CCC[C@@]1(c2ccc(F)cc2)OCc2cc(C#N)ccc21
not listed: TAB165
inactive: all other assays above

CCCCCCCCOc1ccc(C(=O)c2ccccc2)c(O)c1
inactive: all assays above

O=C1C(O)=C(O)C(=O)C(O)=C1O
inactive: all assays above

CCOc1cc(OCC)c(C(=O)CCC(=O)O)cc1OCC
inactive: all assays above

NCCNC(=O)c1ccc(Cl)cn1
inactive: all assays above

O=C(O)c1ccc(S(=O)(=O)N(Cl)Cl)cc1
inactive: all assays above

CCN(CC)CCNC(=O)COc1ccc(OC)cc1
inactive: all assays above

CC(=O)OCC(=O)[C@H]1CC[C@H]2[C@@H]3CCC4=CC(=O)CC[C@]4(C)[C@H]3CC[C@]12C
inactive: all assays above

C#C[C@]1(O)CC[C@H]2[C@@H]3CCC4=Cc5oncc5C[C@]4(C)[C@H]3CC[C@@]21C
inactive: all assays above

CNCCc1ccccn1
inactive: all assays above

Cc1ccc(O)c([C@H](CCN(C(C)C)C(C)C)c2ccccc2)c1
active: P93_24 4.47 µM | P94_40 2.24 µM | PAD 2.82 µM | PC15 3.16 µM | PC26 4.78 µM | PC49 3.16 µM | SC27B 4.47 µM | TAB109 3.55 µM | TAB113 3.98 µM | TAB165 2.24 µM

O=C(NCCc1c[nH]c2ccccc12)c1cccnc1
inactive: all assays above

CC(C)(C)NC[C@H](O)COc1cccc2c1CCCC2=O
inactive: all assays above

CCOC(=O)C(C#N)=C(c1ccccc1)c1ccccc1
inactive: all assays above

c1ccc(CC2=NCCN2)cc1
inactive: all assays above

O=C(O)Cc1csc(-c2ccc(Cl)cc2)n1
inactive: all assays above

FC(F)(F)C(F)(F)C(F)(F)C(F)(F)C(F)(F)C(F)(F)C(F)(F)C(F)(F)Br
inactive: all assays above

O=S(=O)(O)c1ccc(O)cc1
inactive: all assays above

CCc1oc2ccccc2c1C(=O)c1cc(I)c(O)c(I)c1
inactive: all assays above

OC[C@H]1O[C@@H]2O[C@H]3[C@H](O)[C@@H](O)[C@@H](O[C@H]4[C@H](O)[C@@H](O)[C@@H](O[C@H]5[C@H](O)[C@@H](O)[C@@H](O[C@H]6[C@H](O)[C@@H](O)[C@@H](O[C@H]7[C@H](O)[C@@H](O)[C@@H](O[C@H]8[C@H](O)[C@@H](O)[C@@H](O[C@H]1[C@H](O)[C@H]2O)O[C@@H]8CO)O[C@@H]7CO)O[C@@H]6CO)O[C@@H]5CO)O[C@@H]4CO)O[C@@H]3CO
inactive: all assays above

C=C[C@@]1(C)CC(=O)[C@]2(O)[C@@]3(C)[C@@H](O)CCC(C)(C)[C@@H]3[C@H](O)[C@H](OC(C)=O)[C@@]2(C)O1
inactive: all assays above

COc1cc(NS(=O)(=O)c2ccc(N)cc2)ncn1
inactive: all assays above

CCOC(=O)Nc1ccc2c(c1)N(C(=O)CCN1CCOCC1)c1ccccc1S2
inactive: all assays above

CCOc1ccccc1OCCN[C@H](C)Cc1ccc(OC)c(S(N)(=O)=O)c1
inactive: all assays above

CCOc1ccc(NC(C)=O)cc1
inactive: all assays above

OCc1ccccn1
inactive: all assays above

COc1cc(C)nc(-n2nc(C)cc2OC)n1
inactive: all assays above

C[N+]1(CC2COC(c3ccccc3)(C3CCCCC3)O2)CCCCC1 (stereo not drawn)
active: P93_24 6.31 µM | P94_40 4.47 µM | PAD 5.01 µM | PC15 5.62 µM | PC26 4.26 µM | PC49 6.31 µM | SC27B 7.08 µM | TAB109 6.31 µM | TAB113 5.01 µM | TAB165 5.01 µM

Nc1nc(-c2ccccc2)c(Br)c(=O)[nH]1
inactive: all assays above

NC(=O)n1c(O)c(C(=O)c2cccs2)c2cc(Cl)ccc21
inactive: all assays above

CC(C)CCCC(C)N (stereo not drawn)
inactive: all assays above

CCN1/C(=C/C=C/c2sc3ccccc3[n+]2CC)Sc2ccccc21
active: P93_24 0.112 µM | P94_40 0.112 µM | PAD 0.282 µM | PC15 0.316 µM | PC26 0.849 µM | PC49 1.12 µM | SC27B 0.282 µM | TAB109 0.141 µM | TAB113 0.141 µM | TAB165 0.141 µM

COc1ccc2c(c1)c1c3n2CCN(C)C3=NCC1
inactive: all assays above

NS(=O)(=O)c1cc(C(=O)O)cc(N2CCCC2)c1Oc1ccccc1
inactive: all assays above

Cc1ccc(S(=O)(=O)NC(=O)NC2CCCC2)cc1
inactive: all assays above

CCCN(CCC)S(=O)(=O)c1ccc(C(=O)O)cc1
inactive: all assays above

O=C(O)C(Cc1cc(I)c(O)c(I)c1)c1ccccc1 (stereo not drawn)
inactive: all assays above

Cc1nc(-c2ccc(Cl)cc2)oc1COC(C)(C)C(=O)O
inactive: all assays above

O=C(O)P(=O)(O)O
inactive: all assays above
